Only a selection was taken, and hits are over-represented in it overall.
KDM5B inh – blocks human KDM5B histone demethylase activity | Q9UGL1 | hit rate 2.6% among 220,000 | Potency, µM (doses to about 57.7 µM), most hits filed as inhibitors | KDM5B demethylase, FDH-coupled NADH fluorescence (FDH is formaldehyde dehydrogenase); active = well fitted inhibition curve with a large enough effect; note: 0% is about no effect; nearly all actives have a fitted effect of over 70% in size
Target sequence (Q9UGL1 whole entry, looked up): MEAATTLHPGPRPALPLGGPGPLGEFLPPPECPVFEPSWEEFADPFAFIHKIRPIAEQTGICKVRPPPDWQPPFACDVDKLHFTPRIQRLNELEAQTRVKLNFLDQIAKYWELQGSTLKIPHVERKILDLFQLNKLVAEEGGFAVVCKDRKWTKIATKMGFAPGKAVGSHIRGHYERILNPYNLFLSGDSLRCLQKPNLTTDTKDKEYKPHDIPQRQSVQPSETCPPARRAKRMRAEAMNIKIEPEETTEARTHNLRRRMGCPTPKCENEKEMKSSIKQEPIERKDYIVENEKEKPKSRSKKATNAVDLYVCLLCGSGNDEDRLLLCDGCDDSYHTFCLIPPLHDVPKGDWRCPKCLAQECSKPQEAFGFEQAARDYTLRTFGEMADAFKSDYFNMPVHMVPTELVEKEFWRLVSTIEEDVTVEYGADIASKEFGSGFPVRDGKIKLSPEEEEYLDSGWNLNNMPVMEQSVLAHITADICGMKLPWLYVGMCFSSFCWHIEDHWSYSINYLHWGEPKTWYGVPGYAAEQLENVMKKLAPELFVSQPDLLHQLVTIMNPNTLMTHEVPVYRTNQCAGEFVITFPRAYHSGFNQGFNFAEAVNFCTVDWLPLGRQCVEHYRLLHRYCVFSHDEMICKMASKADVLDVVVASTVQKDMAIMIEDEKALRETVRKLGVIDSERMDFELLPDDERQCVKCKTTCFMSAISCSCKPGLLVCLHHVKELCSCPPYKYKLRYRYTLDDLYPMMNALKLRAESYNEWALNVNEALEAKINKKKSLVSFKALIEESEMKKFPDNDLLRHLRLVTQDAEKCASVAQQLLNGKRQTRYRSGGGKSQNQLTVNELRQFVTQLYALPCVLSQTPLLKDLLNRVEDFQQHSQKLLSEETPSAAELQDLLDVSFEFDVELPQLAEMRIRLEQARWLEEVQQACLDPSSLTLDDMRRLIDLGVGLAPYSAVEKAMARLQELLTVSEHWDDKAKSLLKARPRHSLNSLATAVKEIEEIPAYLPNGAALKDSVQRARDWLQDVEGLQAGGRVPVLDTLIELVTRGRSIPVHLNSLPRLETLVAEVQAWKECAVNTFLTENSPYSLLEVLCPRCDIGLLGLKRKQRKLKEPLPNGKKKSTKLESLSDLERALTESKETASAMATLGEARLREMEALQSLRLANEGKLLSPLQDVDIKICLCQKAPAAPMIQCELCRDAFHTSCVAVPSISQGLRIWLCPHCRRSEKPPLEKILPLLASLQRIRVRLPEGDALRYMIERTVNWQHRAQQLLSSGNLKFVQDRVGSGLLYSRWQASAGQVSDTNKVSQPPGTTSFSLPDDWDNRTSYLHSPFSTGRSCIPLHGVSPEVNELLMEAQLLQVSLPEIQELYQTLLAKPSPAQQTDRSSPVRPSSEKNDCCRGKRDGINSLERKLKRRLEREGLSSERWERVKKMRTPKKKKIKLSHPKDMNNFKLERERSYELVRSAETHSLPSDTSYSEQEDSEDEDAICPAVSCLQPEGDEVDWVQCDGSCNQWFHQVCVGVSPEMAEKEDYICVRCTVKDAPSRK
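KDM5BΔAP (200 nM final) in 50 mM HEPES pH 7.5, 0.01% Tween-20 was preincubated 10 min at RT with compound over a concentration range. Substrate mix (H3K4me3 12.5 µM, α-KG 25 µM, Fe²⁺, ascorbate, NAD⁺, FDH) was added, and NADH fluorescence change over 30 min gave dose-response curves.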
An asterisk follows results filed as active; i = inactive. Potency is the fitted concentration of half-maximal effect.

SMILES | KDM5B inh
Cc1cccc(C(=O)N2CCC(c3n[nH]c(=O)n3-c3ccccc3)CC2)c1 | i
COc1ccc(NC(=O)N2CCN(Cc3ccc(C)cc3)CC2)cc1 | i
O=C(N[C@@H]1CCC[C@@H]1C(=O)N1CCN(c2ncccn2)CC1)c1ccncc1 | i
O=S(=O)(Nc1ccc(-c2cn3ccsc3n2)cc1)c1ccccc1 | i
COc1ccc(-c2cc(-c3cnn(C)c3)cn3cncc23)cc1 | 35µM*
COc1ccc(-c2nc(N3CCOCC3)cc3c2CN(Cc2ccccc2)C3=O)cn1 | 35µM*
CCN(CC)S(=O)(=O)c1ccc(N)c(N)c1 | i
Fc1ccccc1CN1CCNc2cc(Nc3ccccc3)ncc2C1 | i
Cc1ccc(-c2nc(-c3ccccc3Br)no2)cc1 | i
CCn1c(SCC(=O)NC(C)c2ccc3c(c2)CCCC3)nnc1C1CC1 (configuration not stated) | i
Cc1ncoc1C(=O)N[C@@H]1CN(Cc2cccnc2)C[C@H]1CN(C)C | i
CCOC(=O)CCCOc1cccn2c(=O)c(-c3cc(C)n(-c4ccccc4C)n3)c(C)nc12 | 32µM*
Cc1ccc(-c2cc(N3CCCN(C(=O)CCc4ccccc4)CC3)n[nH]2)cc1C | 16µM*
Cc1nc(C)c(C(=O)N2CCC3(CC2)CN(c2ncccn2)CC3CO)s1 (configuration not stated) | 25µM*
CC(=O)c1c(C)nn(CC(=O)NC2CC(c3nnc(CN(C)C)n3C)C2)c1C (configuration not stated) | i
O=C(c1cc(C(F)(F)F)[nH]n1)N1CC[C@@H](c2ccc(F)cc2)[C@H](O)C1 | i
O=C(/C=C/c1cccc(F)c1)Nc1ccc(Cl)c(C(F)(F)F)c1 | i
CCC(C)(C)c1ccc(O)c(-c2csc(N)n2)c1 | i
CC(C)c1nccn1CCCNC(=O)c1ccc(N2CCCC(CO)C2)nc1 (configuration not stated) | i
CN(Cc1ccc(Br)cc1)C(=O)Cn1nnn(-c2cccs2)c1=O | i
O=C1Nc2ccccc2C12CCN(S(=O)(=O)c1cccs1)C2 (configuration not stated) | i
Cc1ncsc1C(=O)N1CCc2c(n(Cc3cccnc3)n(CCc3ccccc3)c2=O)C1 | i
CCNC(=O)Nc1ccc2c(c1)CN(Cc1ccccc1OC)C(=O)C(C)O2 (configuration not stated) | 28µM*
O=C(COc1ccccc1Cl)Nc1ccccc1OCc1cc(=O)n2ccccc2n1 | i
COc1ccc(-c2nc(Cn3c(-c4ccccc4)nc(C)c(CCO)c3=O)c(C)o2)cc1 | i
SMILES | KDM5B inh
O=C1CC(C(=O)Nc2ccc(Cl)cc2Cl)n2nc(-c3ccccc3)cc2N1 (configuration not stated) | i
O=C(c1cc(F)cc(F)c1)N1CCC(N2CC3CC(C2)[C@H]2CCCC(=O)N2C3)CC1 (some centres not stated) | i
CCN1C(=O)C2(CCN(S(=O)(=O)c3ccc(Cl)c(C)c3)CC2)c2ccccc21 | i
O=C1CC(c2ccccc2)N(C(=O)CNC(=O)c2ccc3cc[nH]c3c2)CCCCCN1 (configuration not stated) | 25µM*
O=C(NCCc1ccccc1)C1CN(S(=O)(=O)c2cccnc2)CC12CCCCC2 (configuration not stated) | i
O=C(Nc1cccc(C(F)(F)F)c1)c1cnc2c(c1)N(Cc1ccccc1)CCC2 | 7.1µM*
Cc1cc(-c2cc(C(=O)NCc3c(C)cc(C)[nH]c3=O)c3c(c2)ncn3C)ccn1 | i
COc1ccc(-c2ccc3nnc(CNC(=O)c4ccc(C#N)cc4)n3n2)cc1 | i
COc1cc(CN2C[C@@H](CO)[C@H](C3CCN(C(C)=O)CC3)C2)ccc1F | i
CCn1nc(C(=O)N2CC(C(N)=O)Oc3ccccc32)c2ccccc2c1=O (configuration not stated) | i
O=C1CC(c2ccccc2)N(C(=O)C2CC2)CCCN(C(=O)c2ccoc2)CCN1 (configuration not stated) | i
CCc1noc(-c2cccn3c(CNC(=O)c4ccc(F)c(F)c4)nnc23)n1 | 4µM*
COc1ccccc1-c1cc2c(nc1-c1ccccc1)nc(C(=O)NC1CCN(C)CC1)n2C | 28µM*
Cn1c(CCN2CCOCC2)nc2cc(NC(=O)c3ccccc3Cl)ccc21 | i
CN1CCc2c([nH]c3ccccc23)C12CCN(C(=O)C1CCC1)CC2 | i
Cc1ccc(C(=O)c2c(C)c(C)cc(C)c2C)cc1 | i
COCc1nc(C2CCN(C(=O)c3n[nH]c4ccccc34)C2)no1 (configuration not stated) | i
O=C(Cn1ccn2nc(-c3ccc(F)cc3)c(CO)c2c1=O)Nc1cccc(Br)c1 | i
CC(C)c1ccc(-n2nnnc2SCC(=O)N(Cc2ccco2)C2=CCCCC2)cc1 | i
O=C(Nc1cccc(OC(F)(F)F)c1)C1(CCO)CCN(c2ncccn2)C1 (configuration not stated) | 25µM*
COCCC(=O)N1CCCn2cc(-c3cccc(C#N)c3)nc21 | 22µM*
C/C=C/CSc1nc2c(c(=O)n(C)c(=O)n2C)n1Cc1ccc(Cl)cc1 | i
Cn1c(C(=O)NCC2CC2)nc2nc(-c3ccccc3)c(Cl)cc21 | 40µM*
CC(C)CCNC(=O)c1ccc2c(c1)CC(=O)N2Cc1ccccc1 | i
O=c1[nH]cnc2c1nc(SCc1cccc(Cl)c1)n2-c1ccccc1 | i
SMILES | KDM5B inh
CNC(=O)[C@@H]1CN(C(=O)c2sccc2C)C[C@H]1c1nc(COC)no1 | i
COCCNc1nc2cc(-c3nc(-c4cccnn4)no3)ccc2n1C | i
Cn1c(=O)c2c(ncn2CCC(=O)Nc2ccc(Br)cc2F)n(C)c1=O | i
O=C(NCC1CC1)c1cc(C2CC2)nc2onc(C3CCCN3)c12 (configuration not stated) | 89µM*
CCC(Oc1ccccc1)C(=O)Nc1nn2c(-c3ccc(OC)c(OC)c3)nnc2s1 (configuration not stated) | i
O=C(CCC[C@H]1NC[C@@H]2CC1CN(Cc1ccccc1)C2)NCCCN1CCOCC1 | i
COCCN1Cc2ccc(NCc3ccccc3)nc2C(C)(C(=O)Nc2ccn(C)n2)C1 (configuration not stated) | 35µM*
CC(=O)N1CCC(C(=O)NCCOc2cccc(C)c2)CC1 | i
CC(C)CNc1ccc2c(n1)C(C)(C(=O)Nc1ccncc1)CN(Cc1ccccc1)C2 (configuration not stated) | i
COc1ccc(Cl)cc1-c1ccc2c(c1)C(=O)N1CCN(C(=O)c3cccs3)C[C@@H]1C(=O)N2 | 28µM*
CN(C)C[C@@H]1CN(c2ccncn2)C[C@H]1NC(=O)c1ccc2ccccc2n1 | i
COc1cc(/C=C(/C#N)C(=O)O)cc(Cl)c1OC(C)C | i
COc1ccccc1N1CN(CCCN(C)C)Cn2c1nc(C)c(C)c2=O | i
CN(Cc1ccccc1C(F)(F)F)C(=O)c1ccc(C(F)(F)F)cc1 | i
COc1cc2c(cc1OC)C(C[C@H]1CN(S(=O)(=O)c3ccc(Cl)cc3)CC[C@H]1CC(=O)O)=NCC2 | 28µM*
CCn1cc(S(=O)(=O)NCC2COc3ccccc3C2)c(C)n1 (configuration not stated) | i
CCC(C)(C)NC(=O)Cc1csc(-c2ccccc2)n1 | i
O=C(c1cc2c(s1)CCC(C(=O)N1CCN(C3CCCC3)CC1)C2)N1CCCCCC1 (configuration not stated) | i
Cc1noc(C)c1S(=O)(=O)N1CCOCCNC(=O)[C@@H]2CCC[C@@H]21 | i
O=C(NC1CCCN(c2cc(-c3ccc(Cl)cc3)[nH]n2)C1)c1cccs1 (configuration not stated) | i
Cc1ccc(-c2noc([C@@H]3CCCN3C(=O)Cc3ccccc3)n2)cc1 | i
CCn1ncc(NC(=O)Cn2ncc3cc(-c4ccc(N(C)C)cc4)ccc32)n1 | 14µM*
O=c1cc(-c2cccnc2)oc2c(-c3ccccc3Oc3ccccc3)nccc12 | i

Screening data deposited in PubChem by National Center for Advancing Translational Sciences (NCATS).
